Assay results published in PubChem BioAssay AID687001 (Broad Institute, 2013).
Entries with a potency or affinity are not part of this list. Calls of active or inactive are those of the source.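 Rule for the calls: active = signal-lowering compounds whose fitted half-maximal concentration is at or below twice the top tested dose in every run; inconclusive = runs disagree, flat 30 to 70% inhibition, or poor curve fit; inactive = the rest.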

target: Protein S100-A4 (Homo sapiens) (UniProt P26447); assay: S100A4-myosin IIA binding inhibitor potency, dose response, biochemical, fluorescence polarization, cherry-picked hits (AID 687001); conditions: FP, S100A4/TAMRA-myosin IIA peptide binding; series mostly up to 11 µM
Sequence (P26447 whole entry, looked up): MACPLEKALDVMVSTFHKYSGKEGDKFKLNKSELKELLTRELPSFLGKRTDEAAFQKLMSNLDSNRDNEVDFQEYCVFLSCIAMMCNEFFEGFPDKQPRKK

outcome, inactive:
CCOC(=O)[C@@H]1[C@H]2COc3cc(OC)ccc3[C@@H]2N2C(=O)N(c3cccc(C)c3)C(=O)[C@]12C, Cc1noc(C)c1NC(=O)N(C)C[C@H]1Oc2c(NC(=O)CCCCCC(=O)Nc3ccccc3N)cccc2C(=O)N([C@@H](C)CO)C[C@H]1C, COc1ccccc1NC(=O)N[C@H]1C=C[C@H](CC(=O)N2CCC(Cc3ccccc3)CC2)O[C@@H]1CO, C[C@@H]1CN([C@H](C)CO)C(=O)c2cc(NC(=O)Nc3ccc(C(F)(F)F)cc3)ccc2O[C@@H]1CN(C)C(=O)Nc1ccc(C(F)(F)F)cc1, COc1ccc(C#Cc2ccc([C@H]3[C@H]4CN(S(=O)(=O)c5ccccc5)CCCCN4[C@H]3CO)cc2)cc1, O=C(c1ccccc1)c1ccc2nc(N3CCCCC3)c3nncn3c2c1, O=C(CSc1n[nH]c(-c2ccc(Br)cc2)n1)NC1CCCC1, O=C(NCCS(=O)(=O)NCCc1ccccc1)c1ccccc1, Cc1ccc(CNC(=O)Cn2cnc(C(=O)Nc3ccc(C)c(C)c3)n2)o1, COc1ccccc1[C@H]1C(c2ccc(F)cc2)=NN(c2ccccc2)[C@@H]1CO, O=C1CC(C(=O)N2CCN(c3ccccn3)CC2)CN1Cc1ccccc1Cl (centres undefined), C[C@@H]1CN([C@@H](C)CO)C(=O)c2cc(C#C[C@@H](C)O)cnc2O[C@H]1CN(C)C(=O)Cc1ccncc1, CCCc1cc(C(=O)Nc2cccc3ccccc23)n(C)n1, CO[C@@H]1CN(C)C(=O)c2cc(NS(=O)(=O)CC(F)(F)F)ccc2OC[C@@H](C)N(C)C[C@H]1C, Cn1cnc(S(=O)(=O)N2C[C@H](O)COC[C@@H]3O[C@H](CC(=O)NC4CCCC4)CC[C@H]32)c1, COCC(=O)N[C@H]1C=C[C@@H](CC(=O)OC)O[C@@H]1CO, CCC(=O)N1C[C@H](O)COC[C@H]2O[C@H](CC(=O)NCc3cc(F)cc(F)c3)CC[C@@H]21, CCCc1cn(CC[C@@H]2CC[C@H](NS(=O)(=O)c3ccccc3Cl)[C@@H](CO)O2)nn1, C[C@@H]1CN([C@H](C)CO)C(=O)c2cccc(NC(=O)C3CCCCC3)c2O[C@@H]1CN(C)Cc1ccc(Oc2ccccc2)cc1, CC(NC(=O)C(=O)NCc1cccs1)c1ccccc1 (centres undefined), C[C@@H]1CN([C@H](C)CO)C(=O)c2cccc(NC(=O)c3ccncc3)c2O[C@@H]1CN(C)C, COc1ccccc1CNC(=O)COC(=O)CSc1ccc(Cl)cc1, Cc1cccc(-n2nc3c(c2NC(=O)c2cc4ccccc4o2)CS(=O)(=O)C3)c1, Cc1ccc(-c2ccc(=O)n(Cc3ccc(F)cc3)n2)cc1, O=C(c1ccccc1)N1CC2(C1)[C@H](c1ccccc1)[C@@H](CO)N2Cc1ccccn1, O=C(Cn1cc(COc2ccc3ccc(=O)oc3c2)nn1)c1ccc(O)cc1, C[C@@H]1CN([C@H](C)CO)S(=O)(=O)c2ccc(C#C[C@@H](C)O)cc2O[C@@H]1CN(C)C(=O)C1CC1, Cc1cc2cc(CNC(=O)c3ccc(S(=O)(=O)N4CCCC4)cc3)ccc2n1C, O=C(c1cccc(F)c1)N1CC[C@H]2[C@H](CO)Nc3ccc(-c4ccc(F)cc4)cc3[C@H]21, CN(CC(=O)Nc1ccc(F)cc1)C(=O)CCc1nc2sc3c(c2c(=O)[nH]1)CCCC3, C[C@H]1CCCCO[C@H](CN(C)C(=O)c2ccccc2)[C@@H](C)CN([C@@H](C)CO)C(=O)c2cc(NC(=O)NC3CCCCC3)ccc2O1, COc1ccc(C(=O)O)cc1S(=O)(=O)Nc1ccccc1-c1ccccc1, O=C(NCC[C@H]1CC[C@@H](NS(=O)(=O)c2ccccc2F)[C@H](CO)O1)c1ccc(F)cc1, Cc1oc(-c2ccccc2Cl)nc1CSCC(=O)O, C[C@H](CO)N1C[C@H](C)[C@@H](CN(C)Cc2ccc(C(=O)Nc3ccccc3N)cc2)Oc2c(NC(=O)C3CCCCC3)cccc2C1=O, COc1ccccc1-c1ccc2c(c1)O[C@H](CN(C)C(C)=O)[C@@H](C)CN([C@@H](C)CO)S2(=O)=O, COc1cccc(NC(=O)N(C)C[C@H]2Oc3cc(C#CC4(O)CCCC4)ccc3S(=O)(=O)N([C@H](C)CO)C[C@H]2C)c1, C[C@H](NC(=O)C[C@@H]1CC[C@H](NC(=O)C2CCOCC2)[C@@H](CO)O1)c1ccccc1, CC=Cc1ccc2n(c1=O)C[C@H]1[C@H](CO)[C@@H](C(=O)NCC3CC3)[C@@H]2N1Cc1cccnc1 (mixture of isomers)
